BJeLR viability: MLPCN primary cell-based screen for lethality selective to Ras in HRASV12 cells; 0.17% of 300,000 active; inhibition, % (concentration not given with the values); BJeLR (HRASV12) viability, CellTiter-Glo ATP luminescence, 48 h; in the data active = inhibition above about 50%; inconclusive = no clear call, values can overlap the other calls
3CLpro inhibitor: SARS-CoV 3CLpro protease inhibitors, primary screen, biochemical, quenched FRET. recombinant SARS-CoV 3CLpro, quenched FRET peptide cleavage. AID 1706, 2009. 0.14% of 290,000 active. inhibition, % at 6 µM. Replicase polyprotein 1ab (Severe acute respiratory syndrome coronavirus), P0C6X7; in the data active = inhibition above about 12%
BoNT A protease: BoNT/A light chain protease inhibitors, primary screen, biochemical, flow cytometry, MLPCN library; Botulinum neurotoxin type A light chain protease (Clostridium botulinum A str. ATCC 3502); multiplex microsphere protease substrate cleavage; inhibition, % at 10 µM; 0.17% of 360,000 active; AID 588499, 2011
Anthrax LF inh2: Bacillus anthracis LF protease inhibitors, primary screen, biochemical, multiplex microsphere, MLPCN library; multiplex microsphere protease cleavage assay; 0.12% of 360,000 active; Lethal factor (Bacillus anthracis), P15917; inhibition, % at 10 µM; AID 588501, 2011
Target sequence (P15917 whole entry, looked up): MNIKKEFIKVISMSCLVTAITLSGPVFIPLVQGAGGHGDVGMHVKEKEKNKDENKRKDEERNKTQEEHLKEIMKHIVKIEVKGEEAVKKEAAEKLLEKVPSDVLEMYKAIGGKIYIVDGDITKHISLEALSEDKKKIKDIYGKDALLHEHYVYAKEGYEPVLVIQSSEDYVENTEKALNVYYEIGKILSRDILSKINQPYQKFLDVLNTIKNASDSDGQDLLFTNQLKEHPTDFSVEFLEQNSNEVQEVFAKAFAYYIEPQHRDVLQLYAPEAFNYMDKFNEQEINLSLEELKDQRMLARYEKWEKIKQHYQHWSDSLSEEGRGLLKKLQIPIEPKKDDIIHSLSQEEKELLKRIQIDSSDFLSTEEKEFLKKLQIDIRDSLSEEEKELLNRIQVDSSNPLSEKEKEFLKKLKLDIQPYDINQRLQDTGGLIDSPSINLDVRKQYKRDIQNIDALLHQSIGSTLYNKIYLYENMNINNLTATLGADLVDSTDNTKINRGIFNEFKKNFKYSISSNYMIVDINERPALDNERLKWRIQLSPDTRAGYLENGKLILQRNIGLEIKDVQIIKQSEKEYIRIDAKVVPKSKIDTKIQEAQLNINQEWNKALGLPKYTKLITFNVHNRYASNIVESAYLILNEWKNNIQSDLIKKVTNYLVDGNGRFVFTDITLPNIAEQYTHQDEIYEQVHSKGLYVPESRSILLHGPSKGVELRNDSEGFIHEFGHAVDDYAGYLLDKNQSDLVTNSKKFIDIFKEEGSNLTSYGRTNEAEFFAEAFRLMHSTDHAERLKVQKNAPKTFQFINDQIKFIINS
Autofluor counter: flagged as autofluorescent in microsphere protease counterscreen | compound autofluorescence counterscreen, microsphere flow cytometry; hits give high values | 3.1% of 360,000 active | fluorescence intensity (test concentration not listed); in the data active = fluorescence intensity above about 16000; inconclusive = no clear call, values can overlap the other calls
BoNT-F LC inh: BoNT/F light chain protease inhibitors, primary screen, biochemical, flow cytometry, MLPCN library. inhibition, % at 10 µM. AID 588497, 2011. Botulinum neurotoxin type F light chain protease (Clostridium botulinum). 0.22% of 360,000 active. Multiplex microsphere protease cleavage assay; in the data active = inhibition above about 35%, passing the limit was not always enough; inconclusive = no clear call, values can overlap the other calls
Hits are given with their value; i = inactive; ? = inconclusive; nt = not tested or not shown. Shown are actives, neighbours in structure and some others; about 3.6% of the full set was active somewhere. Cut-off read from the data, not from the text of the source, unless noted: active = inhibition above about 30%; inconclusive = no clear call, values can overlap the other calls; inactive = below that.

SMILES	BJeLR viability	3CLpro inhibitor	BoNT A protease	Anthrax LF inh2	Autofluor counter	BoNT-F LC inh
CCn1ncc(C2=NOC(C(=O)Nc3cnn(C45CC6CC(CC(C6)C4)C5)c3)C2)c1C (stereo unspecified)	i	i	i	i	21886	i
CCc1ccc(NC(=O)CC2NCCNC2=O)cc1 (stereo unspecified)	i	i	i	i	i	i
CCOC(=O)CSc1nc2c(sc(=S)n2Cc2ccco2)c(=O)n1-c1ccc(F)cc1	i	i	?	i	16594	i
CCCn1c(SCC(=O)Nc2nc(C)cs2)nnc1-c1cccnc1	nt	i	i	i	i	i
COc1ccc2c(c1)NC(=O)CC(c1ccccc1)=N2	i	i	i	i	23168	i
Cc1ccc(NC(=O)CN(C)S(=O)(=O)c2cccc3cccnc23)cc1C	i	i	i	i	i	i
CC1(C)CC(=O)C=C(NCc2ccc(C(=O)O)cc2)C1	i	i	i	i	?	i
CN(Cc1ccc(Cl)cc1Cl)C(=O)C1CC(=O)N(Cc2ccco2)C1 (stereo unspecified)	nt	nt	i	i	i	i
O=C(Nc1cccc(Br)c1)c1ccn[nH]1	i	i	i	i	21776	i
COc1cc(OC)cc(C(=O)NC(=S)NCCc2ccccc2)c1	i	i	i	i	22614	i
CCOC(=O)c1c(C)[nH]c(C(=O)COC(=O)CSCC(=O)N(CC)CC)c1C	i	i	i	i	i	i
CC(=O)C1=C(S(=O)(=O)c2ccc(C)cc2)CS(=O)(=O)C1	i	i	i	i	i	i
CCOc1ccc(NC(=O)CN2CCN(CC(=O)Nc3ccc(Cl)c(C(F)(F)F)c3)CC2)cc1	i	i	i	i	26476	i
Cc1ccn2c(C(=O)N/N=C\c3cccs3)c(C)nc2c1	i	i	i	i	21815	i
Cc1cc(N2CCCC2)c(F)cc1/C=C\[N+](=O)[O-]	i	i	62	35	i	i
CCc1nc2ccc(C(=O)N3CCCC(C(N)=O)C3)cn2c1N(C=O)CC (stereo unspecified)	nt	nt	i	i	i	i
NC(=O)CN1CCCC1=O	i	i	i	i	i	i
O=C(COc1ccc(S(=O)(=O)N2CCCC2)cc1)NCc1ccccn1	i	i	i	i	i	i
COc1cccc(C2CC(c3cccc(Br)c3)n3nc(N)nc3N2)c1 (stereo unspecified)	i	i	i	i	i	i
O=c1[nH]c(NCCO)nc2c1C1(CCCCC1)Cc1ccccc1-2	nt	i	i	i	i	i
COc1ccc(CN2CCNC(=O)C2CC(=O)N2CCCN(C(C)=O)CC2)c(OC)c1 (stereo unspecified)	i	i	i	i	i	i
Cc1nn(-c2ccccc2)c(C)c1/C=N/NC(=O)c1cc(-c2ccc(Cl)s2)[nH]n1	i	i	i	i	17595	i
CC(c1ccccc1)N1CCn2c(nc3cc(NC(=O)c4cccs4)ccc32)C1 (stereo unspecified)	i	i	i	i	i	i
COc1ccc(Cl)cc1NC(=O)C1COc2ccccc2O1 (stereo unspecified)	i	i	i	i	i	i
Cc1ccc(NC(=O)CN2C(=O)NC(C)(CC(C)C)C2=O)c(Br)c1 (stereo unspecified)	nt	nt	i	i	i	i
SMILES	BJeLR viability	3CLpro inhibitor	BoNT A protease	Anthrax LF inh2	Autofluor counter	BoNT-F LC inh
COc1ccc(-n2nnnc2SCC(=O)Nc2c(C)n[nH]c2C)cc1	nt	nt	i	i	i	i
CC1Oc2ccccc2N(Cc2ccccc2Cl)C1=O (stereo unspecified)	i	i	i	i	23481	i
Cc1ccc(-n2c([S-])c(C(=O)Nc3ccc(OC(F)F)cc3)[n+]3ccc(C(=O)NCCO)cc23)cc1C	i	i	51	i	i	i
Cc1ccc(Oc2ccc(NC(=O)c3ccco3)cc2)cc1	i	i	i	i	16687	i
CCOC(=O)c1ccc(N2CN=C3SCC(=O)N3C2)cc1	i	i	?	i	23262	i
COc1ccc(CCC(=O)NC2CCCc3ccccc32)cc1OC (stereo unspecified)	i	i	i	i	i	i
N=c1c2c(-c3ccccc3)c(-c3ccccc3)n(Cc3ccco3)c2ncn1Cc1ccccc1	i	i	i	i	i	i
COCCN(C(=O)c1csnn1)C(C(=O)NC1CCCCC1)c1sccc1C (stereo unspecified)	i	i	i	i	23376	i

Compound activity deposited in PubChem BioAssay by several laboratories.
